Measured values published in PubChem BioAssay (NCATS).
Inconclusive results are not listed. Where a call stands in place of a potency, no number is given. Calls of active or inactive are those of the source. Unless noted, the call rests on the fitted dose curve; in most records, active means well fitted curve in the direction sought with a large enough effect; inconclusive means small, poorly fitted or top-dose-only effect, or another doubt; inactive means no such curve, though single readings can be large; an effect the other way counts as inactive or inconclusive.

Key:
[1] = target: Thioredoxin reductase 1, cytoplasmic (Rattus norvegicus) (UniProt O89049); experiment: qHTS Assay for Substrates of Mammalian Selenoprotein Thioredoxin Reductase 1 (TrxR1) (AID 488772);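 further: NADPH fluorescence in the first read after selenite addition and not the 8 min delta; series mostly up to about 57 µM; a drop in NADPH fluorescence below the no-compound background marks a TrxR1 substrate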
Chain of Thioredoxin reductase 1, cytoplasmic (Rattus norvegicus) (O89049 whole entry, looked up): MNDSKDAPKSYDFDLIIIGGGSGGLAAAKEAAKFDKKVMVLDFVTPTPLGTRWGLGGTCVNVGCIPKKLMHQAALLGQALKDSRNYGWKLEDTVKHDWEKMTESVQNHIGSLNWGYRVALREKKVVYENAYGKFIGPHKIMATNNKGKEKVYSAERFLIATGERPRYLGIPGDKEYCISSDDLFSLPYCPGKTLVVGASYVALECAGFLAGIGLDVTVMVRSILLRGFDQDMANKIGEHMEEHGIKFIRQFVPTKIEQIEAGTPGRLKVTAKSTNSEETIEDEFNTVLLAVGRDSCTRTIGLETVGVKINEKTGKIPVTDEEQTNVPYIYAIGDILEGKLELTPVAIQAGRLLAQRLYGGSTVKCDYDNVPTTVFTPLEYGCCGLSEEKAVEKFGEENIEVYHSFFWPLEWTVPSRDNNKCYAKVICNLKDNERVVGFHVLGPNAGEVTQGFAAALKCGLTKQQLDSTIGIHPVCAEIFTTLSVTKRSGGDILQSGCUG
In short: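 Quantitative HTS in Tris-HCl buffer at pH 7.5 with EDTA and Tween-20, using rat TrxR1, 400 uM NADPH and 400 uM selenite (final). A fall in initial NADPH fluorescence relative to background marked substrate behaviour.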

[2] = target: Thioredoxin reductase 1, cytoplasmic (Rattus norvegicus) (UniProt O89049); experiment: qHTS Assay for Inhibitors of Mammalian Selenoprotein Thioredoxin Reductase 1 (TrxR1) (AID 488773); details: Potency: inhibition; further: nearly all actives have a fitted effect of over 40% in size; further: potency means the concentration at half of the fitted maximal effect
In short: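 Steps: enzyme (90 nM) plus NADPH (400 uM final), 5 min at ~22 deg C; compound added, 15 min; selenite (400 uM final) added; fluorescence followed for 8 min. Concentration-response curves derived from the normalized delta values.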

[3] = target: Flap endonuclease 1 (Homo sapiens) (UniProt P39748); experiment: qHTS Validation Assay for the Inhibitors of Human Flap endonuclease 1 (FEN1) (AID 488816)
Chain of Flap endonuclease 1 (Homo sapiens) (P39748 whole entry, looked up): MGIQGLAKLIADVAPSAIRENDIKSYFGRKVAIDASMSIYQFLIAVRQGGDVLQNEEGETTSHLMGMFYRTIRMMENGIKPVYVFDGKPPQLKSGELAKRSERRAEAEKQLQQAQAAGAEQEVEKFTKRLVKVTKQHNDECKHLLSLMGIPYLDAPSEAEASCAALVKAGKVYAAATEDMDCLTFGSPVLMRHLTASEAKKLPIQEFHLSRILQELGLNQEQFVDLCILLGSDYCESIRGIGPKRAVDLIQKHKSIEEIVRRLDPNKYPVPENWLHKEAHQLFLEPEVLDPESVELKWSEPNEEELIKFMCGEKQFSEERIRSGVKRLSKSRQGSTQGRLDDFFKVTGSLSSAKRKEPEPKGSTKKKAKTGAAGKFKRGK
In short: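 Human FEN1 (10 nM) preincubated 15 min at room temperature with compounds, then flap DNA substrate added at 50 nM final. Fluorescence read at 0 and 15 min; concentration-response fitted with four-parameter Hill equation.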

[4] = target: M-phase phosphoprotein 8 (Homo sapiens) (UniProt Q99549); experiment: qHTS Validation Assay for Inhibitors for MPP8 Chromodomain Interactions with Methylated Histone Tails (AID 488949); further: nearly all actives have a fitted effect of over 55% in size; further: potency means the concentration at half of the fitted maximal effect
In short: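 MPP8 (50 nM) was preincubated with biotinylated H3(1-18)K9me3 peptide (50 nM) in PBS pH 7.4, 0.01% Tween-20 for 30 min at room temperature, then with compounds for 30 min; binding was detected by AlphaScreen.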

[5] = target: Chromobox protein homolog 1 (Homo sapiens) (UniProt P83916); experiment: qHTS Validation Assay for Inhibitors of HP1-beta Chromodomain Interactions with Methylated Histone Tails (AID 488953); further: nearly all actives have a fitted effect of over 50% in size; further: potency means the concentration at half of the fitted maximal effect
In short: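 HP1-beta (50 nM) preformed 30 min with biotinylated H3(1-18)K9me3 peptide (50 nM) in PBS pH 7.4, 0.01% Tween-20. Compounds added for 30 min at room temperature. Complex disruption read by AlphaScreen with streptavidin donor/nickel chelate acceptor beads (10 ug/mL each).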

[6] = target: Methanococcus maripaludis chaperonin (MmCpn) (UniProt Q6LX38); experiment: High-Throughput Screening for Modulators of Cytosolic Chaperonin Activity: MmCpn Primary Screen (AID 488978);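 further: 50 nM MmCpn enzyme hydrolysing 30 µM ATP at 37 °C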
Chain of Methanococcus maripaludis chaperonin (MmCpn) (Q6LX38 1-543): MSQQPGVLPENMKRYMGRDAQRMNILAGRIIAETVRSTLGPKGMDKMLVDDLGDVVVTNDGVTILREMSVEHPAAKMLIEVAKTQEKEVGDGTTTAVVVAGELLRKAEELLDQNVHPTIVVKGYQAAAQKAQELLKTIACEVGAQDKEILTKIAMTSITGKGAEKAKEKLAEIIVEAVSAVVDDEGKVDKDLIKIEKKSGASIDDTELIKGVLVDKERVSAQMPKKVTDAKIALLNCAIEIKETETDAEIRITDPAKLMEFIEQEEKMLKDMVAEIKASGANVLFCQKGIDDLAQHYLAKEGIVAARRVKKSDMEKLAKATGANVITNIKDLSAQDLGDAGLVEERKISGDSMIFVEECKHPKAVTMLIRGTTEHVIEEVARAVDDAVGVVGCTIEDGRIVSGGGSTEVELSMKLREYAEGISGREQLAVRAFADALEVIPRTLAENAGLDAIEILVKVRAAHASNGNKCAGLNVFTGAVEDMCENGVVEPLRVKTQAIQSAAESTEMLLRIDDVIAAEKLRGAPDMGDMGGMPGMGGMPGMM
In short: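 MmCpn (50 nM final) was preincubated with compound 5 min at RT, then 30 uM ATP (final) was added and the reaction ran 10 min at 37C. ADP produced was detected by Transcreener HTRF (ex 320 nm; em 590/665 nm).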

[7] = target: Transient receptor potential cation channel subfamily V member 1 (Homo sapiens) (UniProt Q8NER1); experiment: HTS Assay for Compounds that Act as Enhancers of the Vanilloid Receptor 1 (AID 488979)
Chain of Transient receptor potential cation channel subfamily V member 1 (Homo sapiens) (Q8NER1 whole entry, looked up): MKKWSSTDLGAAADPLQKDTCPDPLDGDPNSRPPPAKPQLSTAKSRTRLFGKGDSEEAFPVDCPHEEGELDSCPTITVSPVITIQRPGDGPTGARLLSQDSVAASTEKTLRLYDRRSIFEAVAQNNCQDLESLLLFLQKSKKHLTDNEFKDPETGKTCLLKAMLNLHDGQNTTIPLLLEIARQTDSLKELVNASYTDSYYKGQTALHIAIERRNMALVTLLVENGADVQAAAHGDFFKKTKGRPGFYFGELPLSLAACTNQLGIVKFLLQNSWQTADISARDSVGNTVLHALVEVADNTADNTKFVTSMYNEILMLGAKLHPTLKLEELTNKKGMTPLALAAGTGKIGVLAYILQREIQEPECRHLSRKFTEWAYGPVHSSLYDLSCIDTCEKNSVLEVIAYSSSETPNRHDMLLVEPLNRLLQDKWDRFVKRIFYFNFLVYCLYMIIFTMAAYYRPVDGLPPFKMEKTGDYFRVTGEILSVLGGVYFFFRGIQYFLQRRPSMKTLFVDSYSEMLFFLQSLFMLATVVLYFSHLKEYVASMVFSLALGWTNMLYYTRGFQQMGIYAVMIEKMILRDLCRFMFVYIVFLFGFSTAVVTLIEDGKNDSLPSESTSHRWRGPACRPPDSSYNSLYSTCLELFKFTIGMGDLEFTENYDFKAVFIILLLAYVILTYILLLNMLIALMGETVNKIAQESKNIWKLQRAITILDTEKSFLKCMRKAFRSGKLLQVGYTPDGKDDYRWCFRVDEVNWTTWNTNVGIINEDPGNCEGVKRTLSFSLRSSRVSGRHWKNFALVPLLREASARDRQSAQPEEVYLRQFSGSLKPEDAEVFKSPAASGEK
In short: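 TRPV1 cells loaded with Fluo-8 calcium dye; compound added and Ca2+ signal (ex 480/em 520 nm) followed 3 min, then capsaicin at EC20 added and read 2 more min to detect enhancement.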

[8] = target: Thyrotropin receptor (Homo sapiens) (UniProt P16473); experiment: qHTS Assay for Antagonists of the Thyroid Stimulating Hormone Receptor (AID 488980); further: series mostly up to about 58 µM
In short: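 HEK293 cells transfected with human TSHR, suspended in HEPES-buffered HBSS with 70 uM RO 20-1724, were treated with compounds plus TSH at EC80 (4 nM final). cAMP was measured by competitive HTRF (cryptate anti-cAMP antibody, cAMP-d2 acceptor).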

[9] = target: D(1A) dopamine receptor (Homo sapiens) (UniProt P21728); experiment: HTS Assay for Allosteric Agonists of the Human D1 Dopamine Receptor: Primary Screen for Potentiators (AID 488982)
Chain of D(1A) dopamine receptor (Homo sapiens) (P21728 whole entry, looked up): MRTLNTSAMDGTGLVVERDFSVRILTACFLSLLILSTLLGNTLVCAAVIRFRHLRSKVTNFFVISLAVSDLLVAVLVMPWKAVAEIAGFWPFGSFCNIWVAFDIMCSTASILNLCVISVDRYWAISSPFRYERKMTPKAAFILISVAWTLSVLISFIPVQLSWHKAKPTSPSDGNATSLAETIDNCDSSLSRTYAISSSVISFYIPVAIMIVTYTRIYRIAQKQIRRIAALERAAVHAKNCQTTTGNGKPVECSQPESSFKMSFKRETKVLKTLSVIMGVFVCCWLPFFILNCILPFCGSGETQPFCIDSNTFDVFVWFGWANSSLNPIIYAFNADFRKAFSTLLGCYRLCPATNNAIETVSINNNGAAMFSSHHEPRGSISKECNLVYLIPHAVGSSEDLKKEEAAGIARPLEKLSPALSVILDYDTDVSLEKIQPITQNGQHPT
In short: (§1)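 Tetracycline-induced HEK293 Trex D1 cells with forced coupling to calcium, loaded with no-wash calcium dye; kinetic fluorescence read 180 s after compound addition for agonism, then a further 180 s after an EC20 dopamine challenge for potentiation.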

[10] = target: D(1A) dopamine receptor (Homo sapiens) (UniProt P21728); experiment: HTS Assay for Allosteric Agonists of the Human D1 Dopamine Receptor: Primary Screen for Antagonists (AID 488983);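 further: calcium flux response to an EC80 dopamine challenge measured with no-wash dye; nearly all actives have a fitted effect of over 65% in size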; further: potency means the concentration at half of the fitted maximal effect
In short: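 Tetracycline-induced HEK293 T-REx D1 line, force-coupled to calcium flux, read with no-wash calcium dye. Compound added after 10 s baseline, read 180 s for agonism, then EC80 dopamine added and read a further 180 s.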

[11] = Validation screen for small molecules that induce genotoxicity in human embryonic kidney (HEK293T) cells expressing luciferase-tagged ELG1 (AID 493106)
In short: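 HEK293T cells expressing luciferase-tagged ELG1, 2,000 cells/well, exposed to compound 16 hr at 37 °C, 5% CO2. Luciferase read after ONE-Glo, 30 min at room temperature; increased signal indicates genetic stress.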

[12] = target: ATPase family AAA domain-containing protein 5 (Homo sapiens) (UniProt Q96QE3); experiment: Validation screen for small molecules that inhibit ELG1-dependent DNA repair in human embryonic kidney (HEK293T) cells expressing luciferase-tagged ELG1 (AID 493107); further: nearly all actives have a fitted effect of over 70% in size; further: potency means the concentration at half of the fitted maximal effect
Chain of ATPase family AAA domain-containing protein 5 (Homo sapiens) (Q96QE3 whole entry, looked up, the tested form may be a part): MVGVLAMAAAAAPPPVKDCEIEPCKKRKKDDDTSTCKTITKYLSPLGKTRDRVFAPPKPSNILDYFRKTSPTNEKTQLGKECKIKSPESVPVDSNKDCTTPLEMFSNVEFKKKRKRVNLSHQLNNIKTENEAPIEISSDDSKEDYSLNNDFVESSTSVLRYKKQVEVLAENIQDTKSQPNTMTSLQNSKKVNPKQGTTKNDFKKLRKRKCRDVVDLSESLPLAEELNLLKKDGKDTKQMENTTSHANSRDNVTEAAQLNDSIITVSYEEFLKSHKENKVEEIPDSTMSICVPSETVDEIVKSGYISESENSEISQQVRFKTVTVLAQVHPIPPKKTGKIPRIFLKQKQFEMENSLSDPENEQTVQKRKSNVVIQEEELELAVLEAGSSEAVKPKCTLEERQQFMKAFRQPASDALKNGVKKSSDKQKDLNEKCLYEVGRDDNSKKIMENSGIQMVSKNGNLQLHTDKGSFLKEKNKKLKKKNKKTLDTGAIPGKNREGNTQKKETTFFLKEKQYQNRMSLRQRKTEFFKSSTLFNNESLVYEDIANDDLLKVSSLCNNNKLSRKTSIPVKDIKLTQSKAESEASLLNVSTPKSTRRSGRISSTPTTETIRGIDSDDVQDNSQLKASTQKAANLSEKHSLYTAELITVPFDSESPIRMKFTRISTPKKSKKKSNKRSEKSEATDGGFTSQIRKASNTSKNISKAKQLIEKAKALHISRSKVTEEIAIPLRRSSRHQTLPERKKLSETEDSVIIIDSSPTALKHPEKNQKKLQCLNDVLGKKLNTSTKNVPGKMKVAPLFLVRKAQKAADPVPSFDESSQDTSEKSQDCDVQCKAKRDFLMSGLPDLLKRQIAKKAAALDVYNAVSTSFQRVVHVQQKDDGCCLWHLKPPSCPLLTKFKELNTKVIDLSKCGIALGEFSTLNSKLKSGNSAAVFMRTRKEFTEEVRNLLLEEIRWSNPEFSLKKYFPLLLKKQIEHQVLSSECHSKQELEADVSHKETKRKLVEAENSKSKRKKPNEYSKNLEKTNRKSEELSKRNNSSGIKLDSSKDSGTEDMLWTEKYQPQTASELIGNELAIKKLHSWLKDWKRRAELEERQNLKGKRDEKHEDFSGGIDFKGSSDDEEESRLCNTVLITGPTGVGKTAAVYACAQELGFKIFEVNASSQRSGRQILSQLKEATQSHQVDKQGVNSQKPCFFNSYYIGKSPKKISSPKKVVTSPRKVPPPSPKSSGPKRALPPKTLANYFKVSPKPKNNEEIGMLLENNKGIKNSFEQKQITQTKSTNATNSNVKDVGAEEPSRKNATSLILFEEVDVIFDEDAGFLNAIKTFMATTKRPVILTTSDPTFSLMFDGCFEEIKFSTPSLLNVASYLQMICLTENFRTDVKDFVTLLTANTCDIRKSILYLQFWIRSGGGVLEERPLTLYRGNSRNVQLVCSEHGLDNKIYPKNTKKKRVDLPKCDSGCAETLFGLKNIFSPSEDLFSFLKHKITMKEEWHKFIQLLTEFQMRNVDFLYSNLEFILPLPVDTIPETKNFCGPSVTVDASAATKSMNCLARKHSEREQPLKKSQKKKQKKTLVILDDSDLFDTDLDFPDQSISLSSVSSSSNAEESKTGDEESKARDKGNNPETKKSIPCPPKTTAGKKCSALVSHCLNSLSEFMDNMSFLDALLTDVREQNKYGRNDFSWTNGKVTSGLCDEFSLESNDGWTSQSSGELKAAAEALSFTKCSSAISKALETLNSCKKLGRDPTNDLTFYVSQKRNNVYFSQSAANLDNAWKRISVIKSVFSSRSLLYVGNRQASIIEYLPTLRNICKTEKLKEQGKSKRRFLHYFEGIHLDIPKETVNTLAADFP
In short: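 HEK293T cells expressing luciferase-tagged ELG1, 2,000 per well, treated with 5-fluorouridine plus compound for 16 h at 37 C. ONE-Glo luminescence after 30 min at room temperature reports ELG1 reporter level.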

[13] = target: Thyrotropin-releasing hormone receptor (Homo sapiens) (UniProt P34981); experiment: qHTS for Small Molecule Agonists and Allosteric Enhancers of Human TRH Receptor: Validation Screen for Agonists (AID 493127;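 active means calcium activation more than 3 SD above the typical response in the agonist read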); details: TRH receptor agonist cell assay; at 2 µM; stronger effect = higher value
In short: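 TRHR cells loaded with fluo-8 calcium dye; FDSS kinetic fluorescence (Ex 480/Em 530) read at 1 s/cycle after 23 nL compound addition. Agonist-mode calcium response recorded before the 10 nM TRH (EC20) addition.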

[14] = Nrf2 qHTS screen for inhibitors: Validation (AID 493153; active means well fitted inhibition curve with a large enough effect in the main read-out, with a control signal flat, not every such curve was filed as active); details: Potency: luciferase luminescence; viability change: measured here: cytotoxicity max response
In short: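 A549 cells carrying ARE-firefly luciferase reporter, 5000 cells/well in 5% FBS OPTI-MEM, treated with compound over a concentration series for 18-24 h at 37 C. Luciferase luminescence gave Nrf2 activity; CellTiter-Fluor fluorescence gave viability.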

[15] = qHTS for Inhibitors of Cell Surface uPA Generation: Validation Assay (AID 493164)
In short: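 RAW 264.7 cells (4000/well) were plated overnight, then exposed for 18 h at 37 C, 5% CO2 to compounds in a 7-point 1:5 titration (2.45 nM–38.3 uM final). Intracellular ATP was read by ATP-Lite luminescence.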

[16] = target: Galactokinase (Homo sapiens) (UniProt P51570); experiment: qHTS Validation Assay for Inhibitors of Human Galactokinase (GALK) (AID 493189)
Chain of Galactokinase (Homo sapiens) (P51570 whole entry, looked up): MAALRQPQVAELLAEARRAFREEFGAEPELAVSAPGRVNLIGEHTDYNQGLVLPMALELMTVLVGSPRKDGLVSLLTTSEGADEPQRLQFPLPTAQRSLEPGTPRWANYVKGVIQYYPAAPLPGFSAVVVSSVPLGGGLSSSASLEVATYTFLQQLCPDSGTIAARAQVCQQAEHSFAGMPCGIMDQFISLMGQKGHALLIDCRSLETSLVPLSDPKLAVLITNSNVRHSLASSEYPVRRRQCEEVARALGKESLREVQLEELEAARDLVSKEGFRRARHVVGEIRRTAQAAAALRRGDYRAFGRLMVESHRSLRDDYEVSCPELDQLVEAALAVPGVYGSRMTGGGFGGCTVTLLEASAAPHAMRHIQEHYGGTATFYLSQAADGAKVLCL
In short: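 GALK (5 nM) with 35 uM ATP and 100 uM galactose in HEPES pH8.0, MgCl2, NaCl, DTT, BSA; 1 h at room temperature. Residual ATP read by Kinase-Glo Plus luminescence after 10 min.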

[17] = Validation screen for small molecules that induce DNA re-replication in SW480 colon adenocarcinoma cells (AID 504364); further: potency means the concentration at half of the fitted maximal effect
In short: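 SW480 cells (250/well) exposed 48 h at 37 C, 5% CO2, then Hoechst-stained 40 min. Nuclear DNA content imaged by fluorescence scanning (405 nm excitation, 500-530 nm emission); re-replication scored as increased nuclei with elevated intensity.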

[18] = target: D(1A) dopamine receptor (Homo sapiens) (UniProt P21728); experiment: HTS Assay for Allosteric Agonists of the Human D1 Dopamine Receptor: Primary Screen for Agonists (AID 488981)
In short: as §1

[19] = target: ATP-dependent 6-phosphofructokinase (Trypanosoma brucei brucei) (UniProt O15648); experiment: qHTS Assay to Find Inhibitors of T. brucei phosphofructokinase: hit validation (AID 492961); further: series mostly up to about 51 µM
In short: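 Luminescence from ADP-Glo reports ADP generated as T. brucei PFK (1.25 nM) phosphorylates 0.5 mM fructose-6-phosphate using 0.1 mM ATP. Reactions ran 45 min at room temperature, pH 8.0.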

Structure (SMILES)	outcome [1]	Potency [2]	Potency [3]	Potency [4]	Potency [5]	outcome [6]	outcome [7]	outcome [8]	Potency [9]	Potency [10]	Potency [11]	Potency [12]	activation [13]	Potency [14]	viability change [14]	outcome [15]	outcome [16]	Potency [17]	Potency [18]	Potency [19]
CCCN(CCC)C1Cc2cc(OC)c(OC)cc2C1	inactive	inactive	inactive	inactive	inactive	inactive	inactive	inactive	inactive	inactive	inactive	inactive	-2.94% (inactive)	inactive	11.4%	inactive	inactive	inactive	–	–
CN(C(=O)Cc1ccc(Cl)c(Cl)c1)C(CN1CCCC1)c1cccc(OCC(=O)O)c1 (centres undefined)	inactive	inactive	inactive	inactive	inactive	inactive	inactive	inactive	inactive	inactive	inactive	inactive	0.25% (inactive)	inactive	-6.12%	–	–	inactive	inactive	–
NNC(=O)c1ccc(O)cc1	inactive	inactive	inactive	inactive	inactive	inactive	inactive	inactive	–	inactive	inactive	inactive	0.375% (inactive)	–	–	inactive	inactive	inactive	inactive	–
C[N+]1(C)CCOC(O)(c2ccc(-c3ccc(C4(O)C[N+](C)(C)CCO4)cc3)cc2)C1 (centres undefined)	inactive	inactive	inactive	inactive	inactive	inactive	inactive	inactive	inactive	inactive	inactive	inactive	1.19% (inactive)	inactive	-1.71%	–	–	–	inactive	–
NCCc1ccc(S(=O)(=O)F)cc1	inactive	inactive	inactive	inactive	inactive	inactive	inactive	inactive	inactive	inactive	inactive	–	1.25% (inactive)	inactive	-2.23%	inactive	inactive	–	inactive	–
N#CCCN	inactive	inactive	inactive	inactive	inactive	inactive	–	–	inactive	inactive	inactive	–	–	inactive	-4.25%	–	–	–	inactive	–
C[C@]12Cc3cn4c(nc3C=C1CCC1C2CC[C@@]2(C)[C@H]1CC[C@@]2(O)C#N)nc1ccccc14 (some centres undefined)	inactive	inactive	inactive	inactive	inactive	inactive	inactive	inactive	inactive	inactive	inactive	7.3 µM (active)	-4.5% (inactive)	–	–	inactive	–	23.1 µM (active)	inactive	–
C[Se]C[C@H](N)C(=O)O	inactive	inactive	inactive	inactive	inactive	inactive	inactive	inactive	inactive	inactive	inactive	–	0.188% (inactive)	–	–	–	inactive	–	inactive	–
CCCN1CCc2cccc3c2[C@H]1Cc1ccc(O)c(O)c1-3	inactive	23.8 µM (active)	–	–	70.8 µM (active)	inactive	–	–	inactive	–	inactive	inactive	–	inactive	0.172%	inactive	–	–	–	–
Cc1[nH]c2ccc(O)cc2c1CCN	inactive	inactive	inactive	inactive	–	inactive	inactive	inactive	inactive	inactive	inactive	inactive	0.812% (inactive)	–	–	inactive	inactive	inactive	inactive	–
CCNC(=O)[C@H]1O[C@@H](n2cnc3c(N)ncnc32)[C@H](O)[C@@H]1O	inactive	inactive	inactive	inactive	–	inactive	–	–	inactive	inactive	–	inactive	–	–	–	–	–	–	–	–
CN(N=O)c1cc(O)ccc1O	inactive	0.752 µM (active)	–	8.91 µM (active)	50.1 µM (active)	inactive	inactive	inactive	inactive	inactive	inactive	inactive	-2.69% (inactive)	–	–	inactive	inactive	inactive	inactive	–
COc1ccc2c(c1O)-c1cccc3c1[C@@H](C2)N(C)CC3	inactive	inactive	inactive	–	–	inactive	–	–	inactive	10 µM (active)	inactive	–	–	inactive	-4.97%	inactive	–	–	inactive	–
CO[C@H]1CC=C2CCN3CCC4=C(CC(=O)OC4)[C@]23C1	inactive	inactive	–	inactive	inactive	inactive	inactive	–	inactive	inactive	inactive	inactive	–	inactive	-2.68%	–	inactive	inactive	inactive	–
C#CCN[C@H](C)Cc1ccccc1	inactive	inactive	–	inactive	inactive	inactive	inactive	inactive	inactive	inactive	inactive	inactive	1.31% (inactive)	inactive	0.263%	–	inactive	inactive	inactive	–
CC(=O)c1c(O)c(C)c(O)c(Cc2c(O)c3c(c(C(=O)/C=C/c4ccccc4)c2O)OC(C)(C)C=C3)c1O	inactive	2.12 µM (active)	inactive	–	12.6 µM (active)	inactive	inactive	inactive	inactive	inactive	inactive	–	7.12% (inactive)	–	–	inactive	inactive	–	–	–
Cc1sc2ccccc2c1CC1=NCCN1	inactive	inactive	–	inactive	–	inactive	inactive	inactive	inactive	10 µM (active)	inactive	inactive	1.12% (inactive)	inactive	-0.892%	inactive	inactive	inactive	–	inactive
